Most compounds without a hit are left out; they make up all but 3.8% or so of the library.
Mdm2-MdmX inh: disrupts the human Mdm2-MdmX interaction; AID 485346; hit rate 3% among 330,000; SaOS-2 split-luciferase Mdm2/MdmX complementation, luminescence; inhibition, % at 8 µM;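 active = inhibition of at least 50% at 8 µM in the primary screen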
Target sequence (O15151 whole entry, looked up): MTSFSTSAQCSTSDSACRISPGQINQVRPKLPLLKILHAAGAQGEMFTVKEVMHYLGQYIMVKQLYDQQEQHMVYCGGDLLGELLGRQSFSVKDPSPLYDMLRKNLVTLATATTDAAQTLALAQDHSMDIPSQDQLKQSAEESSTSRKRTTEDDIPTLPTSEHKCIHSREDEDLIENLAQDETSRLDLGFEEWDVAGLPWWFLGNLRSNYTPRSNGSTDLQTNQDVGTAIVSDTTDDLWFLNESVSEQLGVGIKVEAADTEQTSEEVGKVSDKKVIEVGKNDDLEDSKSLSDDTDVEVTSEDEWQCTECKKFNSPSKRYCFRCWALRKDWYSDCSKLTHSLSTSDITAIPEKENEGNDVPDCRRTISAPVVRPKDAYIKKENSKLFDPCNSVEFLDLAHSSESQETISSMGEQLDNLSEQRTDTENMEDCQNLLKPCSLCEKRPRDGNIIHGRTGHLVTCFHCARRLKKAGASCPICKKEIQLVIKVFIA
Target sequence (Q00987 whole entry, looked up): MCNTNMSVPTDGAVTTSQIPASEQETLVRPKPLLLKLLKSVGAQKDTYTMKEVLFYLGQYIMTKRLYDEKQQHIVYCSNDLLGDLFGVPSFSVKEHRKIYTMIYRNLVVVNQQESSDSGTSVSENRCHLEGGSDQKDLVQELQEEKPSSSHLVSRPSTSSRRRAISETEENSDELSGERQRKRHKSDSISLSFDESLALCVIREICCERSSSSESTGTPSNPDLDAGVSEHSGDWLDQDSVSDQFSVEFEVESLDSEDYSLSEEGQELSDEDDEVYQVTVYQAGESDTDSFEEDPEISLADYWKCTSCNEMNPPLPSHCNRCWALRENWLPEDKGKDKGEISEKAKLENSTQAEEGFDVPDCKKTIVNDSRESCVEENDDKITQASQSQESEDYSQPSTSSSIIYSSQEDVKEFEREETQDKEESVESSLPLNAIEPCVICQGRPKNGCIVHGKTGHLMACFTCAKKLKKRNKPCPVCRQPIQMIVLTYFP
697 NFkB inh: lowers PMA/ionomycin-induced NF-kB signal in 697 B cells; hit rate 0.33% among 330,000; AID 435022; 697 B-cell NF-kB luciferase reporter, 16 h; inhibition, % at 4 µM; in the data active = inhibition above about 35%
Gli-Sufu antag: blocks Gli-Sufu signaling in a luciferase reporter; Sufu-KO-LIGHT fibroblasts, Gli luciferase reporter luminescence; inhibition, % at 5 µM; hit rate 0.74% among 340,000; AID 588413;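 active = inhibition above about 55%, limit read from the data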
Jurkat NFkB inh: inhibitors of the PMA/ionomycin-induced NF-kB reporter in Jurkat cells. inhibition, % at 4 µM. AID 435003. hit rate 0.53% among 330,000. PMA/ionomycin-induced NF-kB luciferase reporter, luminescence; in the data active = inhibition above about 50%
Shn3 3UTR inh: reduces Shn3 3'UTR luciferase signal in osteoblasts; Clone20 osteoblast Shn3 3'UTR firefly luciferase, 24 h; inhibition, % at 12.5 µM; hit rate 0.52% among 360,000; AID 588674;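 active = mean inhibition of at least 75% with every replicate also reaching 75%; inconclusive = mean inhibition at least 75% but some replicate below; inactive = mean inhibition below 75%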
Jurkat NFkB conf: lowers PMA/ionomycin-induced NF-kB signal in Jurkat cells | shares compounds with Jurkat NFkB inh | Jurkat NF-kB luciferase, 16 h | inhibition, % at 4 µM | hit rate 27% among 2,700 | AID 435020;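 active = inhibition reaching about 45% at 4 µM in either replicate, limit read from the data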
697 NFkB conf: inhibitors of the PMA/ionomycin-induced NF-kB reporter in 697 B cells, retest; shares compounds with 697 NFkB inh; 697 B-cell NF-kB luciferase, 16 h; inhibition, % at 4 µM; hit rate 35% among 2,000; in the data active = inhibition mostly above about 28%, no sharp cut-off; inactive = mostly below about 22%
Mdm2 MdmX conf: confirmation of human Mdm2/MdmX interaction inhibitors | shares compounds with Mdm2-MdmX inh | Mdm2-MdmX binding, luminescent assay | inhibition, % at 8 µM | hit rate 55% among 10,000; in the data active = inhibition above about 40%
FLuc counter: inhibits full-length luciferase, flagging false Mdm2/MdmX hits. shares compounds with Mdm2-MdmX inh. SaOS-2 full-length luciferase counterscreen, luminescence. inhibition, % at 8 µM. hit rate 77% among 6,200;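 active = mean inhibition at 8 µM reaching about 37%, which flags the compound as non-specific, limit read from the data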;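 also: p53-null SaOS-2 cells with luciferase driven by a doxycycline-inducible promoter; compound on cells about two nights before reading with doxycycline added after day one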
Gli antag conf: confirmation of Gli-SUFU pathway antagonists. AID 602428. shares compounds with Gli-Sufu antag. Sufu-KO-LIGHT cells, Gli luciferase reporter, luminescence. inhibition, % at 5 µM. hit rate 40% among 2,500;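 active = mean inhibition at 5 µM reaching about 45%, limit read from the data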
Gli cytotox: cytotoxicity counter-screen for Gli-SUFU antagonists; AID 651994; shares compounds with Gli-Sufu antag; cytotoxicity, % at 5 µM; hit rate 32% among 2,500; Sufu-KO-LIGHT cells cytotoxicity, ATP luminescence;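 active = mean cytotoxicity at 5 µM above about 25%, limit read from the data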;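 also: cells exposed to compound overnight for roughly 16 to 18 hours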
Wnt3a counter: Wnt3a reporter inhibition counter-screen; shares compounds with Gli-Sufu antag; Wnt-LIGHT cells, Wnt3a-driven luciferase reporter, luminescence; inhibition, % at 6.25 µM; hit rate 20% among 2,500; AID 651995;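 active = mean inhibition above about 25%, limit read from the data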
Large screens that a line does not name were inactive (follow-up assays come after a bar, where shown).

CN(C)c1ccc(N=Nc2cccc(F)c2)cc1	none | Jurkat NFkB conf inactive
O=C(Nc1nc2ccccc2[nH]1)c1ccccc1	none | Jurkat NFkB conf inactive | 697 NFkB conf inactive
CCOc1cc(S(=O)(=O)NCc2ccncc2)ccc1Cl	697 NFkB inh 58.5, Gli-Sufu antag 78.5, Jurkat NFkB inh 64.9 | Jurkat NFkB conf 68.5 | 697 NFkB conf 98.5 | Gli antag conf 78.7 | Gli cytotox 41.7 | Wnt3a counter inactive
Cc1ncoc1C(=O)NC1CCCc2c1cnn2-c1ccc(C(C)(C)C)cc1 (centres undefined)	Jurkat NFkB inh 60 | Jurkat NFkB conf 59 | Gli antag conf 45 | Gli cytotox inactive | Wnt3a counter inactive
COc1ccc(C(C(=O)NC2CCCCC2)N(C(=O)CCl)c2ccc(C)cc2)cc1 (centres undefined)	Mdm2-MdmX inh 98, 697 NFkB inh 95, Gli-Sufu antag 86, Jurkat NFkB inh 95 | Jurkat NFkB conf inactive | 697 NFkB conf inactive | Mdm2 MdmX conf 100 | FLuc counter 54 | Gli antag conf inactive | Gli cytotox 29 | Wnt3a counter inactive
C#CCOCCOCCOCCNc1nc(N2CCN(C(=O)[C@H](CCC(=O)O)n3cc([C@@H](N)[C@H](C)CC)nn3)CC2)nc(N2CCN(C(=O)[C@H](CCCCN)n3cc([C@@H](N)CC(N)=O)nn3)CC2)n1	none
CCN(CC)S(=O)(=O)c1cc(NC(=O)CNc2cccc(S(=O)(=O)N3CCCC3)c2)ccc1C	Gli-Sufu antag 71.6, Jurkat NFkB inh 57.2, Shn3 3UTR inh 91.4 | Jurkat NFkB conf 60.2 | Gli antag conf 65.8 | Gli cytotox 30.6 | Wnt3a counter inactive
COc1ccc(-c2csc(Nc3cccc(C)n3)n2)cc1	none | 697 NFkB conf inactive
O=C(CC[C@H]1O[C@@H](n2ccc(=O)[nH]c2=O)[C@H](O)[C@@H]1O)N[C@H](Cc1ccccc1)C(=O)NCc1cccs1	none (no result: Mdm2-MdmX inh, 697 NFkB inh, Gli-Sufu antag, Jurkat NFkB inh)
CC1CCc2nc(NC(=O)c3ccco3)sc2C1 (centres undefined)	none | 697 NFkB conf inactive
O=C(COC(=O)c1cc(Cl)nc2ccccc12)c1ccc(Cl)cc1	none | Gli antag conf inactive | Gli cytotox inactive | Wnt3a counter inactive
O=C(OCC(=O)N1CCCC1)c1cc(=O)c2ccccc2o1	none | Gli antag conf inactive | Gli cytotox inactive | Wnt3a counter inactive
CCO[C@H]1OC(C(=O)O)=C[C@@H](c2ccc3c(c2)OCO3)[C@@H]1CCCO	none
Nc1nc(Cl)nc2c1ncn2[C@H]1C[C@H](O)[C@@H](CO)O1	Mdm2-MdmX inh 87, 697 NFkB inh 57, Gli-Sufu antag 83, Jurkat NFkB inh 65, Shn3 3UTR inh 88 | Jurkat NFkB conf inactive | 697 NFkB conf 68 | Mdm2 MdmX conf 74 | FLuc counter inactive | Gli antag conf 68 | Gli cytotox 25 | Wnt3a counter 50
CCn1ncc(C2=NOC(C(=O)NCc3ccc(Cl)cc3)C2)c1C (centres undefined)	Jurkat NFkB inh 74.1 | Jurkat NFkB conf 49.6 | Gli antag conf 50.0 | Gli cytotox 45.4 | Wnt3a counter inactive
COc1cc(/C=N/NC(=O)C2CC(=O)N(c3ccc(C)cc3)C2)cc(OC)c1OC (centres undefined)	none | 697 NFkB conf inactive
COc1ccc(N2CCc3c(C)nc4c(OC)cc(OC)cc4c32)cc1	Mdm2-MdmX inh 51, Jurkat NFkB inh 51 | Jurkat NFkB conf inactive | Mdm2 MdmX conf inactive | Gli antag conf inactive | Gli cytotox inactive | Wnt3a counter inactive
C/C(=N\NC(=O)C(c1ccccc1)c1ccccc1)c1ccccn1	Mdm2-MdmX inh 74.8, Gli-Sufu antag 88.7, Jurkat NFkB inh 78.8, Shn3 3UTR inh 88.5 | Jurkat NFkB conf inactive | Mdm2 MdmX conf 64.2 | FLuc counter 49.6 | Gli antag conf 55.9 | Gli cytotox 30.6 | Wnt3a counter 37.1
Cc1ccccc1NC(=O)Nc1nc(CN)cs1	none (no result: Mdm2-MdmX inh, 697 NFkB inh, Gli-Sufu antag, Jurkat NFkB inh)
CCN(CC)c1ccc(/C=N/Nc2nc(C)cc(=O)[nH]2)c(O)c1	Mdm2-MdmX inh 64, Gli-Sufu antag 91, Jurkat NFkB inh 59 | Jurkat NFkB conf inactive | Mdm2 MdmX conf 80 | FLuc counter inactive | Gli antag conf 85 | Gli cytotox 41 | Wnt3a counter 70
O=C(N/N=C/c1ccccc1Cl)c1[nH]c2ccc(Br)cc2c1-c1ccccc1	Mdm2-MdmX inh 88.6, Gli-Sufu antag 67.8, Jurkat NFkB inh 63.7 | Jurkat NFkB conf 54.2 | Mdm2 MdmX conf 75.0 | FLuc counter 106.2 | Gli antag conf 58.0 | Gli cytotox 61.5 | Wnt3a counter inactive
CC(C)n1c(CN(C)Cc2ccccc2)nc2c1c(=O)n(C)c(=O)n2C	Gli-Sufu antag 69.7, Jurkat NFkB inh 57.3 (no result: Shn3 3UTR inh) | Jurkat NFkB conf 53.1 | Gli antag conf 78.3 | Gli cytotox inactive | Wnt3a counter 47.8
O=C(Cc1ccc(N2CCNC2=O)cc1)N1CCCC(Nc2cccc(F)c2)C1 (centres undefined)	Mdm2-MdmX inh 59.7, Jurkat NFkB inh 58.6 | Jurkat NFkB conf inactive | Mdm2 MdmX conf 59.5 | FLuc counter 62.0 | Gli antag conf inactive | Gli cytotox 40.8 | Wnt3a counter inactive
CCn1c(/C=C/Nc2ccccc2)[n+](CC)c2cc(Cl)c(Cl)cc21	Mdm2-MdmX inh 97.5, Gli-Sufu antag 66.1, Jurkat NFkB inh 70.5, Shn3 3UTR inh 88.2 | Jurkat NFkB conf inactive | Mdm2 MdmX conf inactive | Gli antag conf 60.7 | Gli cytotox inactive | Wnt3a counter inactive
CCOc1ccc(S(=O)(=O)NCc2ccncc2)cc1	697 NFkB inh 99.7, Gli-Sufu antag 82.1, Jurkat NFkB inh 71.7, Shn3 3UTR inh 89.5 | Jurkat NFkB conf 69.8 | 697 NFkB conf 93.3 | Gli antag conf 79.2 | Gli cytotox 37.3 | Wnt3a counter 47.0
COc1cc(SC)ccc1C(=O)Nc1cccc(C)n1	none | Jurkat NFkB conf inactive
CC(/C=N/Nc1nc2ccccc2[nH]1)=C\c1ccccc1	none | Jurkat NFkB conf inactive | 697 NFkB conf inactive
Cc1nc2cc(NC(=O)c3ccc(Br)s3)ccc2s1	none | Jurkat NFkB conf inactive
Cc1c(C(C)(C)C)sc(=NC(=O)c2ccccc2O)n1C	none | Jurkat NFkB conf inactive
COC(=O)C1C(=O)c2c([nH]c(C(=O)OC3CCCC3)c2C)CC1C (centres undefined)	none | Jurkat NFkB conf inactive
c1cnc2ccc(-c3ccc4ncccc4c3)cc2c1	none | Jurkat NFkB conf inactive | 697 NFkB conf inactive
O=c1c2ccccc2oc2cc(C#Cc3ccccn3)ccc12	none | Jurkat NFkB conf inactive | 697 NFkB conf inactive
Cc1ccc(COc2ccc(C)nc2[N+](=O)[O-])cc1	none | Jurkat NFkB conf inactive
